The results in this text go back to PubChem BioAssay AID2289 (National Center for Advancing Translational Sciences (NCATS), 2010).

Out of some 340,000 compounds screened, about 3,300 (0.97%) were called active. Not shown: some 9% with an inconclusive outcome. Calls come from the whole dose curve; as a rule, active = well fitted inhibition curve with a large enough effect; inconclusive = small, poorly fitted or top-dose-only effect, or effect the other way; inactive = flat fitted curve, though single readings scatter. This is one part of the list.
Potency is the fitted concentration of half-maximal effect.

This experiment is described as follows: qHTS Assay for Modulators of miRNAs and/or Inhibitors of miR-21. Note: nearly all actives have a fitted effect of over 55% in size. The note with it: HeLa miR-21-FLuc reporter, luciferase luminescence, 48 h; actives lower the signal. In short, it runs like this:
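Using DMEM plus 10% FBS, HeLa miR-21-FLuc cells are incubated with test compounds (final up to about 40uM) for 48 hours; firefly luciferase signal is then imaged following reagent-mediated lysis.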
A general note: In qHTS, concentration-response curves come from the screen itself.
As to `Cc1ccc(SCCC(=O)N2CCC(C)CC2)cc1`, the Potency was 7.36 µM (active). Consider `O=C(O)c1c2c(nc3ccccc13)/C(=C/c1ccc(OC(F)F)cc1)CCC2`, for which the Potency was 14.7 µM (active). `CN(C)c1ccc(/C=C2\CCCc3c2nc2ccccc2c3C(=O)O)cc1`: the Potency is 4.65 µM (active). Regarding `Cc1ccc2oc(-c3ccc(NC(=O)c4cccc(F)c4)c(C)c3)nc2c1`, the Potency was 7.36 µM (active).

As to `Cc1cc2nc(-c3ccc(NC(=O)C(C)C)cc3)oc2cc1C`, the Potency is 0.369 µM (active). For `Cc1ccc2oc(-c3ccc(Cl)c(NC(=O)c4cc5ccccc5o4)c3)nc2c1`, the Potency was 5.85 µM (active). As for `Cc1ccc2oc(-c3ccc(C)c(NC(=O)c4ccc(-c5ccccc5[N+](=O)[O-])o4)c3)nc2c1`, the Potency was 8.26 µM (active). Regarding `Cc1cc2nc(-c3ccc(NC(=O)c4cc5ccccc5o4)cc3)oc2cc1C`, the Potency was 8.26 µM (active).

As to `C/C(=N\NC(=O)c1ccoc1C)c1cccc2ccccc12`, the Potency is 7.36 µM (active).

For the molecule `CCc1ccc(C(=O)N/N=C/c2cccc3ccccc23)nc1`, the Potency was 8.26 µM (active). In the case of `C/C(=N\NC(=O)c1ccoc1C)c1ccccc1` it was 1.85 µM (active).

In the case of `Cc1ccc(NC(=O)c2ccoc2C)cc1C`, the Potency is 4.14 µM (active). In the case of `Cc1occc1C(=O)NNC(=S)Nc1ccccc1C(F)(F)F` it was 8.26 µM (active); in that of `Cc1occc1C(=O)N/N=C/c1cnn(C)c1C`, 13.1 µM (active); in that of `C/C(=N\NC(=O)c1ccco1)c1ccc(-c2ccccc2)cc1`, 2.93 µM (active). On to `C/C(CC(=O)NC(C)(C)C)=N\NC(=O)c1ccco1`, for which the Potency was 6.56 µM (active).

In the case of `C/C(=N/NC(=O)c1ccoc1C)c1ccc(N2CCOCC2)cc1`, the Potency was 0.927 µM (active). Next, `Cc1occc1C(=O)N/N=C/c1cccc2ccccc12`: 2.07 µM (active). On to `Cc1occc1C(=O)NNC(=O)c1ccccc1C(=O)O`, for which the Potency is 1.17 µM (active). Regarding `O=[N+]([O-])c1ccccc1-c1cc(-c2ccccc2O)n[nH]1`, the Potency is 2.07 µM (active). Next, `c1nc(NCCN2CCOCC2)c2c3c(sc2n1)CCCCC3`: 16.5 µM (active); `Cc1ccc(O)c(NC(=O)c2cc(-c3cccs3)on2)c1`: 4.65 µM (active). Next, `Cc1ccc(O)c(NC(=O)c2cc(-c3ccco3)on2)c1`: 13.1 µM (active); `Cc1ccc(O)c(NC(=O)c2cc(-c3ccccc3)on2)c1`: 2.61 µM (active); `O=C(Nc1cc(Cl)ccc1O)c1cc(-c2ccco2)on1`: 16.5 µM (active). Take `Cc1cc(NCc2ccccn2)ccc1Br`: the Potency was 9.27 µM (active). In the case of `COc1ccc(-c2nc(C#N)c(NCCc3ccccc3)o2)cc1` it was 9.27 µM (active); in that of `CC(C)(C)c1ccc(-c2nc(C#N)c(NCc3ccncc3)o2)cc1`, 4.14 µM (active); in that of `COc1ccc(-c2nc(C#N)c(NCCCn3ccnc3)o2)cc1OC`, 16.5 µM (active).

In the case of `COc1ccc(-c2nc(C#N)c(NCc3ccc(C)cc3)o2)cc1OC`, the Potency was 7.36 µM (active). With `COc1ccc(-c2nc(C#N)c(NCCc3ccccc3)o2)cc1OC`, the Potency is 2.93 µM (active).

For `CCC(=O)Nc1cccc(OCc2cc(=O)n3cc(C)ccc3n2)c1`, the Potency was 6.56 µM (active). In the case of `Cc1csc2ncc(C(=O)Nc3ccc4c(c3)OCCO4)c(=O)n12` it was 0.208 µM (active); in that of `O=C(Nc1ccc2c(c1)OCCO2)c1cnc2n(c1=O)CCS2`, 1.47 µM (active); in that of `COc1cccc(-c2noc(-c3ccoc3C)n2)c1`, 6.56 µM (active).

On to `COc1ccc(-c2noc(-c3ccoc3C)n2)cc1`, for which the Potency was 2.07 µM (active). With `Cc1ccc(/C=N/Nc2nnc(Cl)c3ccccc23)cc1`, the Potency was 0.414 µM (active). `Cc1ccc(/C=N/Nc2ncnc3nc[nH]c23)cc1`: the Potency is 0.826 µM (active). As to `CCc1ccc(/C=N/Nc2ncnc3nc[nH]c23)cc1`, the Potency was 0.656 µM (active). Turning to `Cc1ccc(NC(=O)Nc2ncnc3nc[nH]c23)cc1`, the Potency was 2.93 µM (active). On to `Cc1cccc(/C=N/NC(=O)c2ccc(Br)cc2)c1`, for which the Potency was 18.5 µM (active). For the molecule `O=C(NNC(=S)Nc1ccccc1)c1cccs1`, the Potency was 2.07 µM (active). For the molecule `COc1ccc(NC(=S)NNC(=O)c2cccs2)cc1`, the Potency is 7.36 µM (active). Next, `CCN(CC)c1ccc(NC(=S)NC(=O)c2cccs2)cc1`: 2.33 µM (active); `CCc1ccccc1Nc1ncnc2c1cnn2-c1ccc(Cl)cc1`: 6.56 µM (active).

Consider `CCOc1ccccc1Nc1ncnc2c1cnn2-c1ccc(C)cc1`, for which the Potency was 5.21 µM (active).

Consider `Cc1ccc(-n2ncc3c(Nc4cccc(C)c4C)ncnc32)cc1`, for which the Potency was 2.07 µM (active).

Turning to `CCOc1ccccc1-c1nc(-c2ccc(C)nc2OC)no1`, the Potency was 3.69 µM (active).

Consider `COc1nc(-c2ccccc2)ccc1-c1noc(C)n1`, for which the Potency was 7.36 µM (active). As for `COc1ccccc1-c1nc(-c2ccc(C)nc2OC)no1`, the Potency is 3.29 µM (active). In the case of `COc1nc(C)ccc1-c1noc(-c2cccs2)n1` it was 1.85 µM (active); in that of `CCOc1ccc(-c2nc(-c3ccccc3C)no2)cc1`, 0.826 µM (active); in that of `NC(=O)c1ccccc1NC(=O)/C=C/c1c(Cl)cccc1Cl`, 2.93 µM (active). In the case of `O=C(/C=C/c1c(F)cccc1Cl)Nc1nc2ccccc2[nH]1` it was 5.21 µM (active); in that of `O=C(/C=C/c1c(F)cccc1Cl)Nc1ncccn1`, 3.29 µM (active). In the case of `S=C(Nc1ccc2[nH]ccc2c1)NC1CCCCC1`, the Potency was 4.14 µM (active). Turning to `Cc1cccn2cc(-c3c[nH]c4ccccc34)nc12`, the Potency was 13.1 µM (active). Consider `O=C(c1cc(COc2ccc(F)cc2F)on1)N1CCSCC1`, for which the Potency was 5.85 µM (active). For `O=C(c1cc(COc2ccc(F)cc2Cl)on1)N1CCCCCC1`, the Potency was 4.14 µM (active). As for `O=C(c1cc(COc2ccc(F)cc2F)on1)N1CCOCC1`, the Potency is 14.7 µM (active).

For `O=C(c1cc(COc2ccc(F)cc2Cl)on1)N1CCSCC1`, the Potency is 6.56 µM (active). As to `O=C(c1cc(COc2c(F)cccc2F)on1)N1CCCCCC1`, the Potency was 7.36 µM (active). Next, `O=c1c(Cl)c(N2CCN(c3ccc(F)cc3)CC2)cnn1-c1nc2ccccc2s1`: 3.29 µM (active); `Cc1ccc(C)c(N2CCN(c3cnn(-c4nc5ccccc5s4)c(=O)c3Cl)CC2)c1`: 0.927 µM (active).

Turning to `O=C(/C=C/c1ccccc1)NC1CC2CCC1C2` (configuration not stated), the Potency is 7.36 µM (active).

Regarding `Cc1cc(-c2ccc(N3CCOCC3)cc2)nc2ccccc12`, the Potency was 3.29 µM (active). For the molecule `COc1cccc(C(=O)NN2C(=S)N(c3ccccc3)C(=O)C2CC(N)=O)c1` (configuration not stated), the Potency was 6.56 µM (active). In the case of `NC(=O)CC1C(=O)N(c2ccccc2)C(=S)N1NC(=O)c1ccc(Br)cc1` (configuration not stated) it was 7.36 µM (active); in that of `COc1ccccc1-c1nnc(-c2ccc(N3CCOCC3)cc2)o1`, 7.36 µM (active). Take `COc1ccc(-c2nnc(-c3ccc(Br)o3)o2)cc1OC`: the Potency is 14.7 µM (active). In the case of `CCOc1ccc(-c2nnc(-c3cccs3)o2)cc1OCC` it was 6.56 µM (active); in that of `COc1ccc(-c2nnc(-c3ccccc3)o2)cc1OC`, 3.69 µM (active); in that of `c1csc(-c2nc(-c3ccc(-c4ccon4)s3)no2)c1`, 0.329 µM (active). Next, `COc1ccc(-c2noc(-c3cccs3)n2)cc1OC`: 0.826 µM (active); `CN(C)c1ccc(-c2nnc(-c3cccs3)o2)cc1`: 0.117 µM (active). Next, `COc1ccc(CCN(C)C(=O)CCc2nnc(-c3ccccc3)o2)cc1OC`: 4.65 µM (active). Turning to `COc1ccc(-c2nnc(-c3cccs3)o2)cc1OC`, the Potency is 2 µM (active). Next, `CCOc1ccc(-c2nnc(-c3ccco3)o2)cc1OCC`: 16.5 µM (active); `CCOC(=O)C1(Cc2cccc(OC)c2)CCCN(C(=O)CCN2CCCO2)C1` (configuration not stated): 5.85 µM (active). Turning to `Cc1ccc(SCC(=O)c2ccc[nH]2)cc1`, the Potency was 13.1 µM (active). As for `Cc1nccc(-c2cc(-c3ccc(Cl)cc3Cl)no2)n1`, the Potency is 2.33 µM (active). In the case of `Cc1nc(C)c(-c2ccc(SCc3ccccc3F)nn2)s1`, the Potency is 14.7 µM (active). In the case of `Cc1cccc(-n2cnc(C(=O)NC3CCCCCC3)c2)n1` it was 3.69 µM (active). Next, `CC(=O)Nc1ccc(-c2csc(NCc3ccco3)n2)cc1`: 4.14 µM (active). In the case of `COc1ccccc1C(=O)NC(=O)Nc1cccc(Cl)c1` it was 0.736 µM (active). Turning to `Cc1ccc2oc(C(=O)NCCCN3CCOCC3)c(C)c2c1`, the Potency is 2.93 µM (active).

For the molecule `N/C(=N\OC(=O)c1cccc2ccccc12)c1ccncc1`, the Potency is 16.5 µM (active). As for `COc1cc(Cl)ccc1OCc1cc(C(=O)N(C)CCc2cnn(C)c2)no1`, the Potency is 5.85 µM (active). Next, `O=C(CCCC(=O)c1ccc(F)cc1)c1ccc(F)cc1`: 3.29 µM (active); `COc1cc2ccccc2cc1C(=O)Nc1ccc(N2CCN(C)CC2)cc1`: 7.36 µM (active); `CC(=O)Nc1cc(C(=O)OCC(=O)c2ccc(C)cc2)ccc1C`: 10.4 µM (active). Next, `O=C1/C(=C/c2ccc(O)c(O)c2)Oc2cc(O)ccc21`: 8.26 µM (active); `C/C(=N\NC(=O)c1cccc(N/N=C(\C)c2ccccc2)c1)c1ccccc1`: 14.7 µM (active). Consider `COc1ccc(Cn2c(SCC#N)nc3ccc(N4CCOCC4)cc3c2=O)cc1`, for which the Potency is 6.56 µM (active). Next, `Cc1ccc(NC(=O)/C(C#N)=C/c2ccc(C)o2)cc1`: 0.329 µM (active); `COc1ccc(-c2csc(N3CCOCC3)n2)cc1OC`: 5.85 µM (active); `CC1CCc2c(sc(/N=C/N(C)C)c2C#N)C1` (configuration not stated): 7.36 µM (active). Consider `O=C(O)c1cc(N/N=C/c2ccc(-c3ccccc3)cc2)ccc1Cl`, for which the Potency was 0.233 µM (active). Consider `COc1cc2ccccc2cc1C(=O)Nc1ccc(C)cn1`, for which the Potency is 0.656 µM (active).

Regarding `O=C(N/N=C/C(Cl)=C\c1ccccc1)c1ccco1`, the Potency is 3.69 µM (active). For the molecule `Cc1cc(C)n2cc(COc3ccc4ccccc4c3)nc2n1`, the Potency is 1.17 µM (active). Next, `Cc1ccc(-c2nnc(SCc3ccccc3)o2)cc1`: 2.93 µM (active). Next, `COc1ccc(C(=O)N2CCc3ccccc32)cc1`: 18.5 µM (active); `CCN1CCC2(CC1)Oc1c(OC)cccc1C1CC(c3cccnc3)=NN12` (configuration not stated): 11.7 µM (active).

As for `O=C(NNC(=S)Nc1ccccc1)c1ccc2ncccc2c1`, the Potency is 8.26 µM (active).

For `CC(C)(C)c1ccc(/C=C/C(=O)Nc2nncs2)cc1`, the Potency is 0.369 µM (active).

With `CCOC(=O)C1CCCN(c2ncnc3c2oc2ccccc23)C1` (configuration not stated), the Potency was 16.5 µM (active).
